A selection: hits, their analogues and other compounds. The true share with any hit is near 1.2%.
GCN5L2 inh – inhibitors of human GCN5L2 histone acetyltransferase; GCN5L2 HAT assay, ThioGlo1 CoA-SH fluorescence; Potency, µM (titrated, usually from 58.9 µM), for inactives: top-dose activity change, negative = inhibition, hits mostly inhibitors; actives 0.21% (n = 390,000); AID 504327; note: potency is the fitted concentration of half-maximal effect
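Free CoA generated was detected with ThioGlo1 (50uM) fluorescence at Ex340nm/Em540nm, read immediately and after 20 min at room temperature. Enzyme, 20 nM in HEPES pH 7.5 buffer, saw compounds 15 min before adding 75uM H3(1-25) peptide and 70uM acetyl-CoA.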
hERG WT inh – inhibitors of human wildtype KCNH2 potassium channel; activity change, % at 1.84 µM; U2OS, BacMam KCNH2, thallium flux FluxOr; active compounds read low; actives 0.37% (n = 340,000);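 active = maximum activity change below -70%; inconclusive = maximum activity change between -70% and -50%; inactive = maximum activity change above -50%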
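U2OS cells transduced with wild-type KCNH2 virus are loaded with FluxOr dye for 45 min, and thallium flux is measured in kinetic reads before and after stimulation buffer. Rate constants are normalized to DMSO controls.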
KCNH2 3.1 inh – blocks the human KCNH2 3.1 channel isoform | U2OS KCNH2 3.1, thallium flux FluxOr; active compounds read low | activity change, % (tested at about 1.8 µM) | actives 0.95% (n = 340,000) | AID 720553;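 active = maximum activity change below -70%; inconclusive = maximum activity change from -70% to -50%; inactive = maximum activity change above -50%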;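 note: thallium influx rate constant from kinetic fluorescence after stimulation buffer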
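Measured as rate of thallium-driven FluxOr signal in transduced U2OS cells carrying the 3.1 channel, read kinetically for 2 min upon stimulation; values are rate constants scaled to DMSO control wells.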
Tb PGK inh – blocks T. brucei phosphoglycerate kinase; P07378; PGK/GAPDH coupled, Kinase-Glo luminescence, 60 min; Potency, µM (series often up to 57.5 µM), inactives show at the highest dose activity change, negative = inhibition, most hits filed as inhibitors; actives 0.043% (n = 380,000); note: potency is the fitted concentration of half-maximal effect; nearly all actives have a fitted effect of over 60% in size
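Luminescent ATP detection (Kinase-Glo Plus) follows a 60-minute room-temperature incubation, with wells lacking PGK as controls. Buffer: 100 mM TEA (pH 7.6), 5 mM MgCl2, 0.01% Tween-20. Coupling enzyme GAPDH (100 nM final) supplies unstable 1,3-BPG in-well.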
Pin1 inhibitor – blocks the human prolyl isomerase Pin1 | Q13526 | Pin1 FP peptide displacement, HiFluor488, 10 min | Potency, µM (titrated, usually from 115 µM), inactives show top-dose activity, negative = inhibition, most hits filed as inhibitors | actives 0.009% (n = 390,000) | AID 504891; active = well fitted inhibition curve with a large enough effect in the polarisation, with a control signal flat, not every such curve was filed as active; inconclusive = small, poorly fitted or top-dose-only effect, or effect the other way, or a change in a side signal; inactive = no such curve, though single readings can be large or run the other way; the % refers to the polarisation; note: potency is the fitted concentration of half-maximal effect
Target sequence (Q13526 whole entry, looked up): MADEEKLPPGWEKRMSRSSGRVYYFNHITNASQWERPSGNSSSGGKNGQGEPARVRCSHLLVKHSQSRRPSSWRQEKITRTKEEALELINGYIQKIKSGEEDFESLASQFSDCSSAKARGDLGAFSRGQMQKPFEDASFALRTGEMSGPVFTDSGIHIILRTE
RGS4 inh – human RGS4 inhibition | P49798 | Transcreener GDP fluorescence polarization, RGS4-accelerated GTP hydrolysis | Potency, µM (highest dose often 114 µM), for the others: at the highest dose activity change, negative = inhibition, hits mostly inhibitors | actives 0.039% (n = 390,000) | AID 504845; note: potency is the fitted concentration of half-maximal effect; nearly all actives have a fitted effect of over 75% in size
Target sequence (P49798 whole entry, looked up): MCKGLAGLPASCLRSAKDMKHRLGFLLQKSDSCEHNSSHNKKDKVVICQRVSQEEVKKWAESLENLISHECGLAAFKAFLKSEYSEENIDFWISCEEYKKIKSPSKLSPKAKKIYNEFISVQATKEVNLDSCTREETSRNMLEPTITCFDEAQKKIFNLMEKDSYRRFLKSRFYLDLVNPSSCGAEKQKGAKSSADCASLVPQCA
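MLSMR compounds (23 nl, pin-transferred) preincubated 10 min at room temperature with a 500nM (2x) first reagent, then RGS4 at 900nM (2x) plus Transcreener GDP mix added; fluorescence polarization (620/688 nm) read before and after 90 min at 30 °C.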
* marks the source's active call; other numbers are inactive results; i = inactive; ? = inconclusive; / = not tested or not shown; ! = repeats disagree; [ ] = another dose, or the depositor's remark. Unless noted, calls come from the whole dose curve; as a rule, active = well fitted curve in the direction sought with a large enough effect; inconclusive = small, poorly fitted or top-dose-only effect, or another doubt; inactive = no such curve, though single readings can be large; an effect the other way counts as inactive or inconclusive. % is set by controls: 0 for no effect and ±100 for the full control effect.

SMILES	GCN5L2 inh	hERG WT inh	KCNH2 3.1 inh	Tb PGK inh	Pin1 inhibitor	RGS4 inh
O=C(CSc1nc2ccccc2c(=O)n1-c1ccc(F)cc1F)c1c[nH]c2ccccc12	-12.5%	-122.0*	-0.1	-0.4%	18.8%	7.6%
O=C1C(c2[nH]c3ccc(S(=O)(=O)O)cc3c2O)=Nc2ccc(S(=O)(=O)O)cc21	8.9%	/	/	/	/	/
COc1ccc(C)cc1NC(=O)Cn1c(=O)n(Cc2nc(C)no2)c(=O)c2ccccc21	-7.1%	/	/	-6.4%	-7.5%	-11.0%
CCc1ccc(CCOc2ccc(CC3SC(=O)NC3=O)cc2)nc1 (configuration not stated)	-12.1%	-11.6	2.7	10.9%	3.1%	-1.7%
Cc1ccc(/C(O)=C2\C(=O)C(=O)N(CC(C)O)C2c2ccc(N(C)C)cc2)cc1 (configuration not stated)	-5.1%	-123.0*	-5.0	i	-6.8%	6.1%
Clc1ccc(CN2C3=NCCCN3c3ccccc32)cc1Cl	-9.4%	-84.7*	-104.3*	?	?	-0.7%
COc1ccc(N/C(N)=N/c2nc(C)cc(C)n2)cc1	/	-3.8	-14.5	0.8%	/	/
COc1ccc(C(=O)n2nc(-c3ccco3)nc2SC)cc1OC	?	-131.9*	-177.0*	i	-16.5%	-26.4%
Cc1snc(SCC(=O)c2ccc([N+](=O)[O-])cc2)c1C#N	6.31µM*	-2.5	5.1	0.3%	-6.6%	?
CC1(C)C(=O)N(CCN2CCC(C(=O)c3ccc(F)cc3)CC2)c2ccccc21	-10.4%	17.4	-75.2*	i	-0.3%	11.1%[56.9 µM]
CC(=O)c1ccc(N2CCN(c3ncc(C(F)(F)F)cc3Cl)CC2)cc1	0.3%	17.9	6.5	-9.6%	0.2%	?
C=CCOc1ccccc1CN1CCC(Cc2ccccc2)CC1	-4.5%	38.9	-86.7*	-5.9%	-13.3%	-1.1%
Cc1ccc(C)c(NCC(=O)NNC(=S)Nc2ccccc2)c1	-0.8%	-74.5*	21.4	-5.2%	0.9%	-24.6%
O=C(c1cc(Br)c(Br)s1)N1CCOCC1	-3.4%	-201.0*	7.1	i	-1.3%	-10.2%
O=C(CNC(=O)c1ccccc1)OCc1cc(=O)n2nc(C3CC3)sc2n1	-0.4%	/	/	-3.9%	-0.1%	0.6%
CC(=O)Nc1sc2c(c1-c1ccco1)CCNC2	/	/	/	/	-20.2%	/
Cc1ccc(C)n1-c1nc(=S)[nH][nH]1	17.8µM*	9.3	-19.5	-4.6%	-2.0%	-121.7%
COc1ccc(N2CC(O)(c3ccc(F)cc3)[N+]3=C2CCCC3)cc1 (configuration not stated)	-2.3%	3.9	-16.1	7.3%	4.8%	-1.3%
Cc1cn(C2CC3OCC(NC(=O)C4CCCN4C(=O)OC(C)(C)C)C3O2)c(=O)[nH]c1=O (configuration not stated)	/	/	/	/	0.2%	3.1%
CCOC(=O)N1CCc2c(sc3c2c(=O)n(Cc2ccccc2)c(=O)n3Cc2cccc(Cl)c2)C1	1.2%	/	/	i	0.3%	-1.7%
COCC(=O)N1CCC[C@@]2(CCN(Cc3nccs3)C2)C1	0.9%	/	/	/	/	/
CCOc1ccc(N2CC(O)(c3ccc(F)cc3)[N+]3=C2CCCC3)cc1 (configuration not stated)	-2.6%	-49.0	-104.4*	7.5%	0.2%	-20.0%
CC(=O)Nc1c(F)cc(Br)cc1F	-2.6%	1.6	-94.8*	-12.0%	-0.2%	-6.5%
S=c1[nH]nc(-c2ccc(Cl)cc2)n1Cc1ccccc1	-3.3%	-306.3*	3.8	/	-0.7%	-50.9%
O=C(Nc1ccc(F)cc1)c1cccn1-c1nnc(N2CCCCC2)s1	17.3%	/	/	-7.9%	-8.7%	-6.8%

Screens (PubChem BioAssay)
